This is part of a sample that, as a whole, favours compounds with a hit. Of some 83,000 tested, about 20% had one in any assay.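 Cell lines were cultured in 96-well plates, exposed to a single compound concentration, and assessed for percent growth 48 hours later.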 Unmarked numbers belong to inactive results. Active and inactive are the calls of the source. How the source made its calls: active means growth percent below 10; inactive means the rest.
Test system: MDA-MB-468 breast
Test: NCI-60 one-dose screen, 48 h (100 = growth as untreated, 0 = no growth, -100 = all killed)
Settings: 10 µM unless noted

Row | SMILES | growth
1 | O=c1ccn(C2OC(CO)C(O)C2F)c(=O)[nH]1 (stereo not given) | 105%
2 | COC(=O)[C@@]12CC[C@@H](C)[C@]3(C[C@@H](c4ccoc4)OC3=O)[C@H]1CC[C@@H]1O[C@@]12C | 106%
3 | COc1c(NC[C@H]2OC(O)[C@H](O)[C@@H](O)[C@@H]2O)c(=O)c1=O (stereo not given in full) | 94.1%
4 | CC(O)(CO)c1ccccc1 (stereo not given) | 99.6%
5 | CCCOC(=O)N[C@H]1CCc2cc(OC)c(OC)c(OC)c2-c2ccc(SC)c(=O)cc21 | -16.8% (active)
6 | CN(C)c1ccc(C(=NO)c2ccc(N(C)C)cc2)cc1 | -0.198% (active)
7 | CC1CCC(C(C)C)C(NNC(N)=O)C1 (stereo not given) | 94.9%
8 | COc1ccc2c(c1)cn1c3ccc(OC)cc3[nH]c(=O)c21 | -12% (active)
9 | COc1ccc2nc(NC(=O)CN3CCn4c(nnc4C(F)(F)F)C3)sc2c1 | 84.5%
10 | CC(C)C[C@H](NC(=O)[C@H](Cc1ccccc1)n1ccc(N2CCCCC2)cc1=O)B(O)O | -24.1% (active)
11 | COc1ccc2[nH]c(-c3ccccc3)cc2c1 | 96.9%
12 | Oc1ccc(Nc2ccccc2)cc1 | 86.4%
13 | COc1ccc(NC(=O)CCl)cc1 | 73.6%
14 | Fc1ccc(Nc2ccc3cc(OCCCN4CCOCC4)ccc3n2)cc1F | 52.8%
15 | COc1ccc(-c2nnc(NC(=O)CN3CCN(c4cc5c(cc4F)c(=O)c(C(=O)O)cn5C4CC4)CC3)s2)cc1OC | 93%
16 | COC(=O)Nc1cccc(Cl)c1OC | 90.1%
17 | COc1cccc2cc(-c3cc4ccccc4[nH]3)/c(=N/C(=S)Nc3ccccc3)oc12 | 79.1%
18 | CCOc1ccc(N=C(C)Nc2ccc(OCC)cc2)cc1 | 116%
19 | COc1cc2nc(Nc3cccc(C(=O)O)c3)nc(N)c2cc1OC | 108%
20 | CC(=O)NCNC(C)=O | 103%

Row | SMILES | growth
21 | Cc1sc2nc(NCc3ccccc3)[nH]c(=O)c2c1C | 23.7%
22 | Nc1ccc2c(c1)Cc1cc(N)c(Cl)cc1-2 | 80.4%
23 | CC(NNC(C)c1ccccc1)c1ccccc1 (stereo not given) | 104%
24 | CC(C)CCC[C@@H](C)[C@H]1CC[C@H]2[C@@H]3CC=C4C[C@@H](C(C(=O)O)C(=O)O)CC[C@]4(C)[C@H]3CC[C@]12C | -32% (active)
25 | O=S(=O)(NCCCNc1nccc(-c2c(-c3ccc(F)c(O)c3)nc3sccn23)n1)c1ccc(Cl)cc1 | 82.8%
26 | C[C@@H]1CC[C@@H]2[C@@H]1[C@H](OC(=O)c1ccc3ccccc3c1)[C@]1(C3CCCCC3)C[C@@H](OC(=O)CO)[C@@]2(C)O1 | 63.6%
27 | O=[N+]([O-])c1ccc(Oc2cc(Cl)c(Cl)cc2Cl)c(C(F)(F)F)c1 | 100%
28 | COc1ccc(OC)c(/C=C2\Oc3cc(OCCN4CCC(Cc5ccccc5)CC4)ccc3C2=O)c1 | 64.8%
29 | C=C1CCc2nc(SCC(=O)O)ccc2N1 | 97.3%
30 | Nc1ncnc2c1C(c1ccccc1)c1ccc3ccccc3c1O2 (stereo not given) | 86.5%
31 | COc1cc2c3c(cccc3c1)C(=O)N(CCN1CCCC1)C2=O | -3.53% (active)
32 | COc1ccc(C2=NNC(c3ccc(Oc4nc5c(c(=O)n(C)c(=O)n5C)n4C)c(OC)c3)C2)cc1 (stereo not given) | 89.5%
33 | COc1ccc(C2C=C(c3ccc(OC)c(OC)c3)N=C3SC=CN32)c(Br)c1 (stereo not given) | 54.5%
34 | COc1ccc(C(=O)Cn2c(C(=O)c3ccc(Cl)cc3)nc3ccccc32)cc1 | 63.9%
35 | CN(C)c1ccc(N=Nc2ccccn2)c(O)c1 | 3.89% (active)
36 | Cn1ncc2c(Sc3ccc(Cl)cc3)ncnc21 | 92.2%
37 | OCCNc1ccccc1 | 99.4%
38 | COc1cc(-c2nc(-c3ccccc3)[nH]c2-c2ccnc(NCCCNS(=O)(=O)c3cccc(F)c3)n2)ccc1Cl | 43.2%
39 | O=C1C2=C(C(=O)c3ccccc31)C(O)(S(=O)(=O)O)C(O)(S(=O)(=O)O)C1N=CC=CC21 (stereo not given) | 18.4%
40 | CCN1C(=O)N(CC)C2C1NN=c1s/c(=C\c3ccc(C(F)(F)F)cc3)c(=O)n12 (stereo not given) | 9.87% (active)

Reference: PubChem BioAssay (NCI)
